Measurements reported in PubChem BioAssay AID1159580 (chemical genetic matrix, 2015).
Hit rate of the full screen: of about 5,500 compounds, about 2,000 (36%) were called active. Inconclusive results (about 18%) are left out. Cut-off read from the data, not from the text of the source: active = normalized growth mostly below about 0.91 (no sharp cut-off); inconclusive = no clear call, values can overlap the other calls; inactive = mostly above about 0.92. The list shows a part of the results.

Assay: chemical genetic growth profiling, strain panel (AID 1159580);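 note: tested at 20 µM; growth read once vehicle control cultures reached saturation at 30 °C; 1 = growth at the plate median or of vehicle wells; lower values mean less growth of the strain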
Conditions: S. cerevisiae deletion strains, growth OD
[1] = locus YAL040C, strain CLN3, hits give low values
[2] = locus YDR363W, strain ESC2, hits give low values
[3] = locus YER002W, strain NOP16, hits give low values
[4] = locus YJR075W, strain HOC1, hits give low values
[5] = locus YMR307W, strain GAS1, hits give low values
[6] = locus YNL175C, strain NOP13, hits give low values
[7] = locus YNL197C, strain WHI3, hits give low values
[8] = locus YNL224C, strain SQS1, hits give low values
[9] = locus YOR083W, strain WHI5 (second series), hits give low values
[10] = locus YPL241C, strain CIN2, hits give low values

Measured: normalized growth

COc1ccc(NC(=O)/C=C/c2ccc(Cl)cc2)cc1
inactive: locus YAL013W, strain DEP1, hits give low values 0.992 | [1] 0.958 | locus YCL061C, strain MRC1 (second series), hits give low values 1 | locus YDR150W, strain NUM1, hits give low values 1 | [2] 1.01 | [3] 0.956 | locus YGR229C, strain SMI1, hits give low values 0.986 | [4] 0.98 | [5] 1.02 | [6] 0.966 | [7] 0.977 | [8] 1 | [9] 0.961 | [10] 1.01

C[N+](C)(C)CC#CCOC(=O)Nc1cccc(Cl)c1
inactive: [1] 0.998 | [2] 0.987 | [3] 0.99 | [4] 0.952 | locus YMR263W, strain SAP30, hits give low values 0.953 | [5] 0.985 | locus YNL128W, strain TEP1, hits give low values 0.966 | locus YNL153C, strain GIM3, hits give low values 0.998 | [6] 0.984 | [7] 0.973 | [8] 0.993 | [9] 0.954 | [10] 0.998

O=C(/C=C/c1ccc(Cl)cc1)Nc1cccc(Cl)c1
active: locus YHR030C, strain SLT2, hits give low values 0.846 | locus YLR113W, strain HOG1, hits give low values 0.816
inactive: locus YAR019C, strain CDC15, hits give low values 0.958 | locus YBL105C, strain PKC1, hits give low values 0.948 | locus YBR135W, strain CKS1, hits give low values 0.961 | locus YBR136W, strain MEC1, hits give low values 0.961 | locus YBR160W, strain CDC28, hits give low values 0.961 | locus YDL017W, strain CDC7, hits give low values 0.949 | locus YDL028C, strain MPS1, hits give low values 0.951 | locus YDL101C, strain DUN1, hits give low values 0.973 | locus YDL108W, strain KIN28, hits give low values 0.961 | locus YDL132W, strain cdc53, hits give low values 0.962 | locus YDL214C, strain PRR2, hits give low values 0.88 | locus YDR052C, strain DBF4, hits give low values 0.952 | locus YDR054C, strain cdc34, hits give low values 0.958 | locus YDR226W, strain ADK1, hits give low values 0.95 | locus YDR477W, strain SNF1, hits give low values 0.838 | locus YER123W, strain YCK3, hits give low values 0.631 | locus YER133W, strain GLC7, hits give low values 0.831 | locus YFL009W, strain cdc4, hits give low values 0.963 | locus YFL029C, strain CAK1, hits give low values 0.949 | locus YFR003C, strain YPI1, hits give low values 0.953 | locus YFR019W, strain FAB1, hits give low values 0.936 | locus YFR028C, strain CDC14, hits give low values 0.968 | locus YGR040W, strain KSS1, hits give low values 0.816 | locus YGR052W, strain FMP48, hits give low values 0.819 | locus YGR092W, strain DBF2, hits give low values 0.485 | locus YHR079C, strain IRE1, hits give low values 0.853 | locus YHR082C, strain KSP1, hits give low values 0.875 | locus YHR205W, strain SCH9, hits give low values 0.744 | locus YIL147C, strain SLN1, hits give low values 0.96 | locus YJL095W, strain BCK1, hits give low values 0.754 | locus YJL128C, strain PBS2, hits give low values 0.919 | locus YJL157C, strain FAR1, hits give low values 0.889 | locus YJR016C, strain ILV3, hits give low values 0.965 | locus YJR066W, strain TOR1 (second series), hits give low values 0.877 | locus YJR066W, strain TOR1, hits give low values 0.831 | locus YKL048C, strain ELM1, hits give low values 0.895 | locus YKL067W, strain YNK1, hits give low values 0.876 | locus YKL101W, strain HSL1, hits give low values 0.872 | locus YKL193C, strain SDS22, hits give low values 0.956 | locus YKL203C, strain TOR2, hits give low values 0.881 | locus YLR133W, strain CKI1, hits give low values 0.864 | locus YLR403W, strain SFP1, hits give low values 0.774 | locus YML070W, strain DAK1, hits give low values 0.798 | locus YMR001C, strain CDC5, hits give low values 0.96 | locus YMR205C, strain PFK2 (second series), hits give low values 0.886 | locus YMR277W, strain FCP1, hits give low values 0.957 | locus YNL006W, strain LST8, hits give low values 0.971 | locus YNL020C, strain ARK1, hits give low values 0.883 | locus YNL161W, strain CBK1, hits give low values 0.965 | locus YNL183C, strain NPR1, hits give low values 0.796 | locus YNL207W, strain RIO2, hits give low values 0.948 | locus YNL222W, strain SSU72, hits give low values 0.961 | locus YNL307C, strain MCK1 (second series), hits give low values 0.699 | locus YOL078W, strain AVO1, hits give low values 0.938 | locus YOL136C, strain PFK27, hits give low values 0.839 | locus YOR061W, strain CKA2, hits give low values 0.857 | locus YOR119C, strain RIO1, hits give low values 0.867 | locus YOR231W, strain MKK1, hits give low values 0.837 | locus YOR329C, strain SCD5, hits give low values 0.957 | locus YPL031C, strain PHO85, hits give low values 0.835 | locus YPL153C, strain RAD53, hits give low values 0.863 | locus YPL204W, strain HRR25, hits give low values 0.822 | locus YPL209C, strain IPL1, hits give low values 0.96 | locus YPL256C, strain CLN2, hits give low values 0.862 | locus YPR025C, strain CCL1, hits give low values 0.952 | locus YPR106W, strain ISR1, hits give low values 0.944 | locus YPR111W, strain DBF20, hits give low values 0.942 | strain NNK1, hits give low values 0.96 | strain TSCII, hits give low values 0.965
